Our source for the inhibition values is PubChem BioAssay AID2322 (Broad Institute, 2010).

As a reminder, the inhibition is the relative decrease from the control value, in per cent.

SMILES strings stand for the structures. About 120 (0.44%) of roughly 27,000 compounds were called active. No stated cut-off is given here; in the data, active means inhibition above about 20%; inconclusive means no clear call, values can overlap the other calls; inactive means below that. The sample as a whole holds a higher share of actives than the screen did.

Serine/threonine-protein kinase 33 (Homo sapiens), sequence (Q9BYT3 whole entry, looked up): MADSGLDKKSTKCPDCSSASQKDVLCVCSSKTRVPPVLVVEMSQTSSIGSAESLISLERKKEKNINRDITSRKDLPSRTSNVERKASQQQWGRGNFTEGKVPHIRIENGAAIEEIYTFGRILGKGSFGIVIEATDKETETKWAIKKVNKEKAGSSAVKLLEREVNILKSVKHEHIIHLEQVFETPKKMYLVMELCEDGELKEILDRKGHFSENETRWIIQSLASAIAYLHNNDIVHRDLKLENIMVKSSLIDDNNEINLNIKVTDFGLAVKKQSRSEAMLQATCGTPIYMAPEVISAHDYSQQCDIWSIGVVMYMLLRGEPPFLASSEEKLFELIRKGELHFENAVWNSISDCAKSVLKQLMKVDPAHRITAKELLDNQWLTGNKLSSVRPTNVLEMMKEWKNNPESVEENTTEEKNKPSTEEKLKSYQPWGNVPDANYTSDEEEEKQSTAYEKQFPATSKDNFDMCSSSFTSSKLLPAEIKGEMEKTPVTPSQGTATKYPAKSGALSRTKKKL

The experiment addresses Serine/threonine-protein kinase 33 (Homo sapiens) (UniProt Q9BYT3). Kind of experiment: STK33 kinase inhibitors, primary screen, biochemical, luminescence, ADP-Glo, MBP substrate (AID 2322). The following applies: at 12.5 µM, stronger effect = higher value.
As for `CCc1cc(Br)cc(C)c1NC(=O)CSc1nnc(-c2ccc(Cl)cc2)n1C`, the inhibition is 3.71% (inactive).
With `C(=C\c1nn2c(C3COc4ccccc4O3)nnc2s1)/c1ccccc1` (stereo not drawn), the inhibition was -1.1% (inactive).
Next, `COc1cccc(-c2cnc3c(c2)C(=O)N([C@H](C)CO)C[C@H](C)[C@H](CN(C)Cc2ccncc2)O3)c1`: -1.09% (inactive); `Cc1cc(C)cc(OCC(=O)Nc2cccc(-c3nnc(-c4ccccc4)o3)c2)c1`: 4.59% (inactive).
Next, `O=C(CSc1nnc(-c2cccs2)n1-c1ccccc1Cl)Nc1cccc(C(=O)O)c1`: -0.392% (inactive); `C[C@H]1CN([C@@H](C)CO)C(=O)c2cc(NC(=O)Cn3cnnn3)ccc2O[C@H]1CN(C)S(C)(=O)=O`: -0.963% (inactive); `c1ccc(-n2c(SCc3nc4ccccc4s3)nnc2-c2ccncc2)cc1`: 1.5% (inactive).
With `CCn1c(SCC(=O)Nc2cc(Cl)c(Cl)cc2Cl)nnc1-c1cc(Br)ccc1O`, the inhibition is -2.32% (inactive).
Then `C[C@@H]1CN([C@H](C)CO)C(=O)Cc2cc(NC(=O)Nc3ccc4c(c3)OCO4)ccc2O[C@@H]1CN(C)C(=O)Nc1ccccc1`, with 0.707% (inactive); and `O=C(COc1ccc2c(=O)c(-c3ccccc3)coc2c1)Nc1ccc(F)cc1`, with 1.18% (inactive).
`COc1ccc(N(C(C)C(=O)Nc2cccc(Br)c2)S(C)(=O)=O)cc1` (stereo not drawn): the inhibition is -0.0651% (inactive).
Next, `CCn1c(SCC(=O)c2ccc(OC)cc2)nnc1-c1ccccc1F`: -0.529% (inactive); `Cc1ccc(N(C(C)C(=O)Nc2ccc(F)c(Cl)c2)S(C)(=O)=O)cc1C` (stereo not drawn): -3.25% (inactive); `C[C@@H]1CN([C@@H](C)CO)C(=O)Cc2cc(NC(=O)C3CCCCC3)ccc2O[C@@H]1CN(C)Cc1ccncc1`: 0.459% (inactive).
Next, `CN(CC(=O)Nc1ccc(F)cc1)S(=O)(=O)c1ccccc1`: -1.62% (inactive).
Next, `COc1cc(/C=C2\Oc3cc(O)cc(O)c3C2=O)ccc1O`: 80.7% (active); `O=C(CSc1nnc(-c2ccccn2)n1-c1ccccc1)Nc1ccc2cn[nH]c2c1`: 0.339% (inactive).
For the molecule `O=[N+]([O-])c1cccc(NC(=S)Nc2nn(Cc3ccc(Cl)cc3Cl)cc2Cl)c1`, the inhibition is 1% (inactive).
Then `CCOC(=O)c1c(NC(=O)CSc2ncn[nH]2)sc2c1CCC2`, with 3.47% (inactive); and `C[C@H](CO)N1C[C@H](C)[C@@H](CN(C)S(=O)(=O)c2ccc(F)cc2)OCc2cnnn2CCCC1=O`, with 3.05% (inactive); and `COc1ccc(C(=O)N(Cc2nc(-c3ccccc3)no2)C(C)C)cc1[N+](=O)[O-]`, with -9.54% (inactive).
Then `COc1c(O)cc2oc(-c3ccc(O)c(O)c3)cc(=O)c2c1O`, with 39.8% (active); and `COc1ccc(N2C(=O)CC(SCC(=O)Nc3ccccc3F)C2=O)cc1` (stereo not drawn), with 0.679% (inactive); and `COC(=O)c1c(NC(=S)Nc2ccc(OC)cc2[N+](=O)[O-])sc2c1CCC(C)C2` (stereo not drawn), with -1.18% (inactive).
Next, `O=C(NCCN1CCOCC1)C(=O)NCC1COc2ccccc2O1` (stereo not drawn): 2.08% (inactive); `O=C(CCn1nc(-c2ccc(Cl)cc2)c2ccccc2c1=O)Nc1cccc(C(F)(F)F)c1`: 0.989% (inactive); `Cc1ccc(-n2c(SCC(=O)Nc3cccc(C)c3C)nc3ccccc3c2=O)cc1`: -0.698% (inactive).
On to `O=C(COc1ccc2ccccc2c1Br)NCCN1CCOCC1`, for which the inhibition was 0.329% (inactive).
With `CN(CC(=O)Nc1c(F)cccc1F)S(=O)(=O)c1ccc(Cl)cc1`, the inhibition is 0.176% (inactive).
For `COc1cc(Cl)c(C)cc1NC(=O)CSc1nnnn1-c1ccccc1`, the inhibition is -5.72% (inactive).
Then `Cc1ccc(-c2nnc(Nc3ccc(C(=O)N(C)C)cc3)c3ccccc23)cc1S(N)(=O)=O`, with 1.54% (inactive).
On to `O=C(CN1C(=O)COc2ccc(Cl)cc21)Nc1ccc(N2CCOCC2)cc1`, for which the inhibition was 6.98% (inactive).
Next, `COc1ccc([Si](C)(C)[C@@H]2[C@@H](CCO)O[C@]3(C(=O)N(Cc4cccc(N5CCCCC5=O)c4)c4ccccc43)[C@H]2C)cc1`: 2.11% (inactive); `C[C@H](CO)N1C[C@H](C)[C@H](CN(C)S(=O)(=O)c2cccc(F)c2)OCc2cnnn2CCCC1=O`: 1.75% (inactive).
Then `C[C@@H]1CN([C@H](C)CO)C(=O)Cc2cc(NC(=O)CCCN(C)C)ccc2O[C@H]1CN(C)S(=O)(=O)c1cccs1`, with -0.927% (inactive); and `O=C(CCn1nc(-c2ccccc2)c2ccccc2c1=O)Nc1cccc(Br)c1`, with 8.57% (inactive).
Next, `COc1ccc(NC(=O)CSc2nncc3ccccc23)c([N+](=O)[O-])c1`: -3.11% (inactive); `O=C(O)CCNS(=O)(=O)c1ccc2c(c1)OCCO2`: 1.73% (inactive).
On to `Cc1ccnc(NC(c2cccc(Br)c2)c2ccc3ccc(C)nc3c2O)c1` (stereo not drawn), for which the inhibition was -1.5% (inactive).
Then `O=C(CCn1nc(-c2ccc(Cl)cc2)c2ccccc2c1=O)Nc1ccc(Br)cc1`, with -3.22% (inactive).
On to `C[C@@H]1CN([C@H](C)CO)C(=O)CCCn2nncc2CO[C@@H]1CN(C)S(=O)(=O)c1cccc(C#N)c1`, for which the inhibition is -5.23% (inactive).
Then `COc1ccc(/C=C/C(=O)O[C@@H]2[C@@H](OC(=O)/C=C/c3ccc(OC)cc3)[C@H](C)O[C@@H](O[C@H]3[C@@H]4C=CO[C@@H](O[C@@H]5O[C@H](CO)[C@@H](O)[C@H](O)[C@H]5O)[C@@H]4[C@@]4(CO)O[C@@H]34)[C@@H]2OC(C)=O)cc1`, with -0.911% (inactive); and `CC(C)c1ccc(OCC(O)Cn2cnc3ccccc32)cc1` (stereo not drawn), with 0.565% (inactive).
For the molecule `CC(C)CN1C(=O)[C@@]2(Cc3ccccc31)c1ccccc1C(=O)N(C1CCCCC1)[C@H]2c1ccc(CO)cc1`, the inhibition is -0.707% (inactive).
Next, `O=C(COc1ccc2oc3c(c2c1)CCCC3)Nc1cccnc1`: -2.38% (inactive); `Cc1cc(C)cc(NC(=O)CSc2nnc(-c3ccncc3)n2-c2ccccc2)c1`: -3.15% (inactive).
Next, `COc1ccccc1NC(=O)c1c(NC(=O)c2cccnc2)sc(C)c1C`: 4.55% (inactive); `COc1ccc(CCNC(=S)Nc2c(C)n(C)n(-c3ccccc3)c2=O)cc1OC`: 0.317% (inactive); `CC(C)N1C(=O)[C@@]2(Cc3ccccc31)c1ccccc1C(=O)N(C1CCCCC1)[C@H]2c1ccc(CO)cc1`: 4.98% (inactive).
For the molecule `Cc1ccc(OCC(=O)Nc2cccc(NC(=O)c3ccco3)c2)cc1C`, the inhibition is 3.45% (inactive).
Then `CC(=O)Nc1ccc(S(=O)(=O)NC2(C(F)(F)F)C(=O)N(Cc3ccc(F)cc3)C3=C2C(=O)CC(C)(C)C3)cc1` (stereo not drawn), with -0.346% (inactive); and `CN(CC(=O)Nc1ccc(Cl)c(Cl)c1)S(=O)(=O)c1ccc2ccccc2c1`, with 0.105% (inactive).
Next, `COc1ccc(N(CC(=O)Nc2ccc(F)c(F)c2)S(C)(=O)=O)cc1OC`: 0.788% (inactive); `COc1cc(/C=C/C(=O)NCCc2ccc(O)cc2)ccc1O`: -4.2% (inactive); `Nc1cc(N)nc(SCC(=O)c2ccc(Br)cc2)n1`: 1.93% (inactive).
Then `Cc1ccc2oc3c(c(=O)c2c1)C(c1ccc([N+](=O)[O-])cc1)N(CCCN1CCOCC1)C3=O` (stereo not drawn), with -0.738% (inactive).
In the case of `CCOc1c(S(=O)(=O)NCc2cccnc2)ccc(Cl)c1Cl`, the inhibition is 3.15% (inactive).
Then `CC(C)S(=O)(=O)NCC1CCN(Cc2cccc(OCCO)c2)CC1`, with -4.57% (inactive); and `CS(=O)(=O)N(CC(=O)NC1CC1)c1ccc(Cl)c(C(F)(F)F)c1`, with -1.46% (inactive); and `COc1cc2c(cc1NC(=O)C1CCC(=O)N1S(=O)(=O)c1ccc(C)cc1)oc1ccccc12` (stereo not drawn), with -1.01% (inactive).
For the molecule `Cc1noc(C)c1NC(=O)Nc1ccc2c(c1)C(=O)N([C@H](C)CO)C[C@H](C)[C@@H](CN(C)Cc1ccc3c(c1)OCO3)OCCCC[C@@H](C)O2`, the inhibition is -1.44% (inactive).
Then `Cc1ccc(-c2nc(S(=O)(=O)c3ccc(Br)cc3)c(SCC(N)=O)o2)cc1`, with 4.38% (inactive); and `O=C(c1cc([N+](=O)[O-])ccc1NCc1cccnc1)N1CCOCC1`, with 0.472% (inactive); and `CCC(O)c1ccc2c(=O)c(-c3ccccc3F)coc2c1` (stereo not drawn), with 1.14% (inactive).
Turning to `C[C@@H]1CCCCO[C@H](CN(C)C(=O)NC2CCCCC2)[C@@H](C)CN([C@H](C)CO)C(=O)c2cc(NS(=O)(=O)c3ccc(F)cc3)ccc2O1`, the inhibition is -0.501% (inactive).
Next, `O=C(CSc1nnc(-c2ccncc2)n1-c1ccccc1)Nc1ccc(OC(F)(F)F)cc1`: 1.66% (inactive); `O=C1O[C@@H](c2ccccc2)[C@@H](c2ccccc2)N2[C@@H](c3ccccc3OCCO)[C@]3(C(=O)Nc4ccc(C#CC5(O)CCCCCC5)cc43)[C@@H](C(=O)N3CCN(c4ncccn4)CC3)[C@H]12`: 10.1% (inactive).
Next, `COC(=O)c1sccc1NC(=O)COc1cc(C)ccc1Cl`: 6.51% (inactive); `CS(=O)(=O)N(CC(=O)Nc1ccc(F)cc1F)c1cc(Cl)c(Cl)cc1Cl`: -1.13% (inactive).
In the case of `C[C@@H]1CN([C@@H](C)CO)C(=O)CCCn2cc(nn2)CO[C@@H]1CN(C)S(=O)(=O)c1ccccc1C#N`, the inhibition was -7.04% (inactive).
Next, `C[C@@H]1CN([C@H](C)CO)C(=O)Cc2cc(NS(C)(=O)=O)ccc2O[C@@H]1CN(C)C(=O)Nc1ccc2c(c1)OCO2`: 1.61% (inactive); `Cc1cccc(C)c1NC(=O)CSc1nc(O)cc(=O)[nH]1`: -1.7% (inactive); `O=C(CSc1nnc(-c2ccccc2Cl)n1-c1ccccc1)Nc1ccc([N+](=O)[O-])cc1`: 1.7% (inactive).
Consider `C[C@H](CO)N1C[C@H](C)[C@@H](CN(C)C(=O)C2CCCCC2)OCc2cnnn2CCCC1=O`, for which the inhibition was 0.882% (inactive).
Next, `CCn1c(SCC(=O)Nc2cc(Cl)ccc2OC)nnc1-c1ccc(Br)cc1`: 1.48% (inactive); `COc1ccc(NC(=O)COc2cc(C)c(Br)c(C)c2)c([N+](=O)[O-])c1`: -1.64% (inactive); `COc1ccccc1NC(=O)CCC(=O)c1ccc(C)cc1`: 0.187% (inactive).
Then `Cc1cc(Cl)ccc1NC(=O)CN(c1ccc(Cl)c(Cl)c1)S(C)(=O)=O`, with -1.61% (inactive).
